Data reported in PubChem BioAssay AID1159580 (chemical genetic matrix, 2015).
Several values for one entry are separate records, joined by “and”; a condition that tells them apart may be missing. Identical values can stand only once. Screen size: about 5,500 compounds; about 2,000 (36%) were called active. Inconclusive results (about 18%) are left out. No stated cut-off is given here; in the data, active means normalized growth mostly below about 0.91 (no sharp cut-off); inconclusive means no clear call, values can overlap the other calls; inactive means mostly above about 0.92. The list shows a part of the results.

Assay: chemical genetic growth profiling, strain panel (AID 1159580);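 further: tested at 20 µM; growth read once vehicle control cultures reached saturation at 30 °C; 1 = growth at the plate median or of vehicle wells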
Conditions: S. cerevisiae deletion strains, growth OD

Measured: normalized growth

Cc1cc(/C=C/c2ccc3cc(N(C)C)ccc3[n+]2C)c(C)n1-c1ccccc1
inactive: locus YAL013W, strain DEP1, stronger effect = lower value 0.987 | locus YAL026C, strain drs2, stronger effect = lower value 0.924 | locus YAL030W, strain snc1, stronger effect = lower value 0.954 | locus YBL061C, strain skt5, stronger effect = lower value 0.927 | locus YBR009C, strain hhf1, stronger effect = lower value 0.922 | locus YBR023C, strain chs3, stronger effect = lower value 0.96 | locus YBR171W, strain sec66, stronger effect = lower value 1.04 | locus YBR229C, strain ROT2, stronger effect = lower value 1 | locus YCL029C, strain bik1, stronger effect = lower value 0.998 | locus YCL061C, strain MRC1, stronger effect = lower value 0.93 | locus YCL069W, strain vba3, stronger effect = lower value 0.995 | locus YCR088W, strain abp1, stronger effect = lower value 0.978 | locus YDL005C, strain med2, stronger effect = lower value 1.03 | locus YDL040C, strain nat1, stronger effect = lower value 1 | locus YDL185W, strain tfp1, stronger effect = lower value 1 | locus YDL192W, strain arf1, stronger effect = lower value 0.987 | locus YDR001C, strain nth1, stronger effect = lower value 1.01 | locus YDR069C, strain doa4, stronger effect = lower value 0.989 | locus YDR101C, strain arx1, stronger effect = lower value 0.986 | locus YDR159W, strain sac3, stronger effect = lower value 1.04 | locus YDR297W, strain sur2, stronger effect = lower value 0.961 | locus YDR318W, strain mcm21, stronger effect = lower value 0.946 | locus YDR335W, strain msn5, stronger effect = lower value 0.953 | locus YDR388W, stronger effect = lower value 0.989 | locus YDR392W, strain spt3, stronger effect = lower value 0.782 | locus YDR502C, strain sam2, stronger effect = lower value 0.943 | locus YEL003W, strain gim4, stronger effect = lower value 0.949 | locus YEL061C, strain CIN8 (second series), stronger effect = lower value 1 | locus YER016W, strain bim1, stronger effect = lower value 0.992 | locus YER110C, stronger effect = lower value 1.02 | locus YER111C, strain swi4, stronger effect = lower value 1.05 | locus YER155C, strain BEM2, stronger effect = lower value 1.03 | locus YFR010W, strain ubp6, stronger effect = lower value 0.989 | locus YGL078C, strain dbp3, stronger effect = lower value 1.02 | locus YGL167C, strain pmr1, stronger effect = lower value 1.01 | locus YGL173C, strain kem1, stronger effect = lower value 0.974 | locus YGL227W, strain vid30, stronger effect = lower value 1.04 | locus YGL240W, strain doc1, stronger effect = lower value 0.962 | locus YHR079C, strain IRE1 (second series), stronger effect = lower value 1 | locus YHR079C, strain IRE1, stronger effect = lower value 1.04 | locus YHR094C, strain hxt1, stronger effect = lower value 1.01 | locus YHR142W, strain chs7, stronger effect = lower value 1 | locus YIL066C, strain RNR3, stronger effect = lower value 0.87 | locus YIL125W, strain kgd1, stronger effect = lower value 1.03 | locus YIR030C, strain dcg1, stronger effect = lower value 1 | locus YJL095W, strain BCK1 (second series), stronger effect = lower value 1.01 | locus YJL095W, strain BCK1, stronger effect = lower value 0.876 and 1.02 | locus YJL115W, strain asf1, stronger effect = lower value 1.01 | locus YJL134W, strain LCB3, stronger effect = lower value 1 | locus YJL154C, strain vps35, stronger effect = lower value 1.01 | locus YJL164C, strain tpk1, stronger effect = lower value 0.92 | locus YJL166W, strain qcr8, stronger effect = lower value 0.955 | locus YJL168C, strain set2, stronger effect = lower value 0.984 | locus YJL187C, strain SWE1 (second series), stronger effect = lower value 0.88
0.815 (active) and 1.02 (inactive): locus YHR030C, strain SLT2, stronger effect = lower value
active: locus YAL021C, strain ccr4, stronger effect = lower value 0.507 | locus YBR021W, strain FUR4, stronger effect = lower value 0.668 | locus YBR231C, strain swc5, stronger effect = lower value 0.74 | locus YBR279W, strain paf1, stronger effect = lower value 0.882 | locus YCL011C, strain gbp2, stronger effect = lower value 0.837 | locus YCL016C, strain dcc1, stronger effect = lower value 0.912 | locus YDL035C, strain GPR1, stronger effect = lower value 0.525 | locus YDL074C, strain BRE1, stronger effect = lower value 0.653 | locus YDL101C, strain DUN1, stronger effect = lower value 0.744 | locus YDL134C, strain PPH21, stronger effect = lower value 0.615 | locus YDR137W, strain rgp1, stronger effect = lower value 0.834 | locus YDR162C, strain NBP2, stronger effect = lower value 0.232 | locus YDR195W, strain ref2 1.25 [resistant] | locus YDR334W, strain swr1, stronger effect = lower value 0.843 | locus YEL037C, strain rad23, stronger effect = lower value 0.915 | locus YEL061C, strain CIN8, stronger effect = lower value 0.879 | locus YER015W, strain faa2, stronger effect = lower value 0.736 | locus YER155C, strain BEM2 (second series), stronger effect = lower value 0.727 | locus YER167W, strain BCK2, stronger effect = lower value 0.825 | locus YGL086W, strain mad1, stronger effect = lower value 0.889 | locus YGL248W, strain PDE1, stronger effect = lower value 0.65 | locus YGL253W, strain hxk2, stronger effect = lower value 0.684 | locus YGR078C, strain PAC10, stronger effect = lower value 0.776 | locus YGR135W, strain pre9, stronger effect = lower value 0.808 | locus YGR252W, strain gcn5, stronger effect = lower value 0.606 | locus YHR013C, strain ard1, stronger effect = lower value 0.662 | locus YHR027C, strain rpn1, stronger effect = lower value 0.83 | locus YHR129C, strain ARP1, stronger effect = lower value 0.904 | locus YHR200W, strain rpn10, stronger effect = lower value 0.857 | locus YIL073C, strain SPO22, stronger effect = lower value 0.278 | locus YJL092W, strain hpr5, stronger effect = lower value 0.893 | locus YJL129C, strain trk1, stronger effect = lower value 0.373 | locus YJR043C, strain POL32, stronger effect = lower value 0.651
